Test results as given in PubChem BioAssay.
The source made the active and inactive calls. Unless noted, no rule for the calls is given here.

Assays:
[1] = A549 cell viability effects, profiling panel, calcein-AM fluorescence, 48 h, basal (AID 1162); conditions: higher = more signal; also: test concentration not given here
[2] = adipocyte viability effects, profiling panel, cell-based, 3T3-L1 adipocytes, calcein-AM fluorescence, 48 h, basal (AID 1163); conditions: 3T3-L1 adipocytes viability, higher = more signal; also: test concentration not given here
[3] = HepG2 cell viability effects, profiling panel, calcein-AM fluorescence, 48 h, basal (AID 1164); conditions: higher = more signal; also: test concentration not given here
[4] = MM1S cell viability effects, profiling panel, calcein-AM fluorescence, 48 h, basal (AID 1165); conditions: higher = more signal;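 also: viability of MM1S multiple myeloma cells under basal unstimulated conditions; test concentration not given here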
[5] = basal RPMI8226 viability, no added stimulus, profiling panel, cell-based, calcein-AM fluorescence, 48 h, PK04 Diversity Set (AID 1166); conditions: RPMI8226 myeloma viability, higher = more signal;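 also: cells grown under basal conditions without added stimulus; test concentration not given here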
[6] = basal HepG2 mitochondrial membrane potential changes, profiling panel, cell-based, JC-1 fluorescence, 24 h, 100 nL compound (AID 1167); conditions: higher = more signal; also: test concentration not given here
[7] = basal 3T3-L1 adipocyte mitochondrial potential changes, profiling panel, cell-based, JC-1 fluorescence, 3T3-L1 adipocytes, 24 h, 100 nL compound (AID 1168); conditions: JC-1 mitochondrial fluorescence, higher = more signal, called active from +8 up or from −8 down; also: test concentration not given here
[8] = basal RPMI8226 mitochondrial membrane potential changes, profiling panel, cell-based, JC-1 fluorescence, 24 h, 100 nL compound (AID 1169); conditions: RPMI8226 myeloma, JC-1 mitochondrial potential fluorescence, higher = more signal; also: test concentration not given here
[9] = basal MM1S mitochondrial membrane potential changes, profiling panel, cell-based, JC-1 fluorescence, 24 h, 100 nL compound (AID 1170); conditions: higher = more signal; also: test concentration not given here
[10] = A549 lung cancer cell viability effects, profiling panel, resazurin fluorescence, 24 h, PK04 Diversity Set (AID 1171); conditions: higher = more signal, called active from +8 up or from −8 down; also: test concentration not given here
[11] = HepG2 liver cancer cell viability effects, profiling panel, resazurin fluorescence, 24 h, PK04 Diversity Set (AID 1172); conditions: higher = more signal; also: test concentration not given here
[12] = basal S. cerevisiae growth modulation, no modifier, primary screen, OD600, strain BY4716, 24 h, basal condition (AID 1173); conditions: OD600, 24 h, higher = more signal, called active from +8 up or from −8 down
[13] = MM1S myeloma cell viability, profiling panel, resazurin fluorescence, basal, 24 h, PK04 Diversity Set (AID 1174); conditions: higher = more signal, called active from +8 up or from −8 down;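 also: MM1S multiple myeloma cell line; test concentration not given here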
[14] = molecular target: Dihydroorotate dehydrogenase (quinone), mitochondrial (Plasmodium falciparum (isolate 3D7)) (UniProt Q08210); assay: PfDHODH enzyme inhibitors, primary screen, biochemical, C-terminal His tag, absorbance 600 nm (AID 1175); conditions: DCIP absorbance 600 nm, higher = more signal, called active from +8 up or from −8 down;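 also: recombinant parasite enzyme with a five histidine tag at its C terminus; test concentration not given here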
[15] = P. aeruginosa biofilm formation inhibitors, primary screen, strain PAO1, LB-PBS medium, absorbance 600 nm (AID 1176); also: test concentration not given here; conditions: P. aeruginosa PAO1 growth/biofilm, A600, 12 h; higher = more signal
[16] = S. cerevisiae RM11-1a growth modifiers, primary screen, strain RM11-1a, OD600, basal, 24 h (AID 1177); conditions: OD600, 24 h, higher = more signal, called active from +8 up or from −8 down;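 also: cultures grown under basal conditions with no added stressor; test concentration not given here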
[17] = E. coli acrAB mutant growth effects, primary screen, E. coli filamentation inducers, strain DRC39, OD650, 24 h (AID 1178); conditions: higher = more signal, called active from +8 up or from −8 down;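 also: growth measured as culture turbidity by optical density at 650 nm; test concentration not given here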
[18] = E. coli acrAB mutant growth effects, primary screen, E. coli filamentation inducers, strain DRC39, OD650, 48 h (AID 1179);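 also: screen aims at cell division blockers that make cells filament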; conditions: E. coli DRC39 delta-acrAB growth, higher = more signal, called active from +8 up or from −8 down
[19] = RPMI8226 myeloma cell viability, profiling panel, resazurin fluorescence, basal, 24 h, PK04 Diversity Set (AID 1180); conditions: higher = more signal;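 also: RPMI8826 multiple myeloma cell line at 5000 cells per well; test concentration not given here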
[20] = molecular target: E3 ubiquitin-protein ligase XIAP (Homo sapiens) (UniProt P98170); assay: XIAP binders, primary screen, biophysical, small-molecule microarray, fluorescence 635 nm (AID 1181); conditions: small-molecule microarray binding, higher = more signal;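 also: score merges 667 nm emission and signal to noise over triplicate slides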
E3 ubiquitin-protein ligase XIAP (Homo sapiens), sequence (P98170 whole entry, looked up): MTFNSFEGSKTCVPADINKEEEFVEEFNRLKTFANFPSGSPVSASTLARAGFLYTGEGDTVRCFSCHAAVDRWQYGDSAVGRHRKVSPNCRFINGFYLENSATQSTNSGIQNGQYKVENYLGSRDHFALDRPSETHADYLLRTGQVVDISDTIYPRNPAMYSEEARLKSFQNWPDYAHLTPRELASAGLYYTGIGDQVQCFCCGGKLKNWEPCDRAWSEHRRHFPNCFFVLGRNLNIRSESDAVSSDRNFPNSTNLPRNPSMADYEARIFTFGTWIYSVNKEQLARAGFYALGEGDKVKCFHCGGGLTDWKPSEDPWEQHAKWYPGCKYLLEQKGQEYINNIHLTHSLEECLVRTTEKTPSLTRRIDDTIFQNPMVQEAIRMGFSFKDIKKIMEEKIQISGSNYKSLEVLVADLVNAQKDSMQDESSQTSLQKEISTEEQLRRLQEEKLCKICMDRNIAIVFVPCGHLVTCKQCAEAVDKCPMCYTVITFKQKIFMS

Dihydroorotate dehydrogenase (quinone), mitochondrial (Plasmodium falciparum (isolate 3D7)), sequence (Q08210 whole entry, looked up): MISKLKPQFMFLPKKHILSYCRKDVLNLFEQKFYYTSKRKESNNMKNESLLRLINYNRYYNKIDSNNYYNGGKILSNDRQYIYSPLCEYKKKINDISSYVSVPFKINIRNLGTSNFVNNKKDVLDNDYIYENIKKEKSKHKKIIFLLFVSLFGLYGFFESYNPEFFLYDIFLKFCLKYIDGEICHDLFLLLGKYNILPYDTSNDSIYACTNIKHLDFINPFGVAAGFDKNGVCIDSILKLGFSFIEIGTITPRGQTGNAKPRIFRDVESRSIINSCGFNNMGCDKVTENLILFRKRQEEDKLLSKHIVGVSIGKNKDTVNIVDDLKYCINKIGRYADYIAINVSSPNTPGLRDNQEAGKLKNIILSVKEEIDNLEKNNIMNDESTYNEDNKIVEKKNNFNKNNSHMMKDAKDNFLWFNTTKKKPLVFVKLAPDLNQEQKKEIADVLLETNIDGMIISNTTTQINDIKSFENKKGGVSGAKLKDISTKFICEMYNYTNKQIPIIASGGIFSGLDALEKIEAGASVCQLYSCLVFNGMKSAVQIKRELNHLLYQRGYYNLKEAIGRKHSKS

In the case of `CCCC=C(CCC)[C@@H](NC(=O)c1ccc(C(F)(F)F)cc1)c1ccc(C(F)(F)F)cc1`, the z-score [1] is reported as -1.88, the z-score [2] is reported as -0.0493 and the z-score [3] is reported as -0.751. For the same compound, the z-score [4] was -1.53, the z-score [5] was -3.65 and the z-score [6] was 4.85. For the same compound, the z-score [7] was 0.216 (inactive), the z-score [8] was -0.235 and the z-score [9] was -0.678. The z-score [10] was 0.949 (inactive), the z-score [11] was 0.706 and the z-score [12] was 2.01 (inactive). For the same compound, the z-score [13] was 0.126 (inactive), the composite z-score [14] was 0.256 (inactive) and the z-score [15] was 0.219 (inactive). The z-score [16] was 2.66 (inactive), the z-score [17] was -0.101 (inactive) and the z-score [18] was 0.0205 (inactive). It also gave a z-score [19] of -1.9 and a composite z-score [20] of 1.11.

`COC(=O)C[C@H]1O[C@@]2(C[C@@H]1[Si](C)(C)C)C(=O)N(C)c1ccccc12` gave a z-score [1] of 0.904, a z-score [2] of 0.69 and a z-score [3] of 0.606. For the same compound, the z-score [4] was 0.561, the z-score [5] was -0.356 and the z-score [6] was 1.23. For the same compound, the z-score [7] was 0.63 (inactive), the z-score [8] was -1.09 and the z-score [9] was 0.965. The z-score [10] was 0.543 (inactive), the z-score [11] was 0.791 and the z-score [12] was -3.71 (inactive). For the same compound, the z-score [13] was 1.41 (inactive), the composite z-score [14] was -0.655 (inactive) and the z-score [15] was 0.826 (inactive). The z-score [16] was -3.42 (inactive), the z-score [17] was 2.3 (inactive) and the z-score [18] was 0.92 (inactive). For the same compound, the z-score [19] was 0.904 and the composite z-score [20] was -0.0966.

Compound `COc1ccc(C(=O)Nc2ccc3c(c2)[C@@]2(O[C@H](CCO)[C@@H]([Si](C)(C)c4ccc(OC)cc4)[C@@H]2C)C(=O)N3Cc2ccccc2)cc1` has a z-score [1] of -1.68, a z-score [2] of 1.38 and a z-score [3] of -3.6. It also gave a z-score [4] of -2.72, a z-score [5] of -4.3 and a z-score [6] of -1.9. For the same compound, the z-score [7] was 1.59 (inactive), the z-score [8] was -1.04 and the z-score [9] was -2.2. For the same compound, the z-score [10] was -2.72 (inactive), the z-score [11] was -2.52 and the z-score [12] was -1.96 (inactive). For the same compound, the z-score [13] was -8.32 (active), the composite z-score [14] was -0.687 (inactive) and the z-score [15] was 0.249 (inactive). The z-score [16] was 2.7 (inactive), the z-score [17] was -0.59 (inactive) and the z-score [18] was -0.927 (inactive). It also gave a z-score [19] of -5.58 and a composite z-score [20] of -0.131.

For `COc1cc(C(O)C2C=CC3C(=O)N(c4ccccc4)C(=O)C3N2Nc2ccccc2F)cc(OC)c1OC` (stereo not given), the z-score [1] was 0.0221, the z-score [2] was -0.603 and the z-score [3] was -0.162. The z-score [4] was -1.76, the z-score [5] was -1.63 and the z-score [6] was -1.15. For the same compound, the z-score [7] was -1.01 (inactive), the z-score [8] was 0.446 and the z-score [9] was 0.142. The z-score [10] was -0.28 (inactive), the z-score [11] was -0.514 and the z-score [12] was 0.886 (inactive). For the same compound, the z-score [13] was -0.565 (inactive), the composite z-score [14] was 0.0998 (inactive) and the z-score [15] was 0.437 (inactive). The z-score [16] was 0.881 (inactive), the z-score [17] was -0.631 (inactive) and the z-score [18] was -0.765 (inactive). It also gave a z-score [19] of -0.17 and a composite z-score [20] of 0.081.

With `C[N+](C)(C)CCCC[C@@H]1NC(=O)[C@H]2C[C@@H](C(=O)NCCCCCNC(=O)CS)[C@@H](c3cccc(OCCO)c3)N2C1=O` the z-score [1] was 0.316, the z-score [2] was 0.571 and the z-score [3] was -0.953. For the same compound, the z-score [4] was -0.631, the z-score [5] was 0.37 and the z-score [6] was 1.09. The z-score [7] was 0.127 (inactive), the z-score [8] was 0.812 and the z-score [9] was 0.415. For the same compound, the z-score [10] was -0.219 (inactive), the z-score [11] was -0.226 and the z-score [12] was -0.307 (inactive). For the same compound, the z-score [13] was 0.703 (inactive), the composite z-score [14] was -0.867 (inactive) and the z-score [15] was 0.298 (inactive). The z-score [16] was -1.13 (inactive), the z-score [17] was -0.133 (inactive) and the z-score [18] was -0.779 (inactive). It also gave a z-score [19] of 0.401 and a composite z-score [20] of -0.102.

With `C=CCOC(=O)[C@@H]1[C@H]2C(=O)O[C@H](c3ccccc3)[C@H](c3ccccc3)N2[C@H](c2ccc(OCCOC(=O)[C@H]3C[C@H]4C(=O)NCC(=O)N4[C@H]3c3cccc(OCCO)c3)cc2)[C@@]12C(=O)Nc1ccc(I)cc12` the z-score [1] was -0.175, the z-score [2] was -0.407 and the z-score [3] was 0.946. It also gave a z-score [4] of 0.464, a z-score [5] of -0.785 and a z-score [6] of -1.05. The z-score [7] was 1.44 (inactive), the z-score [8] was -0.632 and the z-score [9] was -1.27. For the same compound, the z-score [10] was 0.169 (inactive), the z-score [11] was -0.155 and the z-score [12] was 1.87 (inactive). For the same compound, the z-score [13] was -0.0681 (inactive), the composite z-score [14] was 0.131 (inactive) and the z-score [15] was 3.08 (inactive). For the same compound, the z-score [16] was 1.08 (inactive), the z-score [17] was 0.0109 (inactive) and the z-score [18] was 0.312 (inactive). For the same compound, the z-score [19] was -1.09 and the composite z-score [20] was -0.117.

`O=C(NCc1ccccc1)[C@@H]1c2ccccc2C(=O)N(Cc2ccc(OC(F)(F)F)cc2)[C@H]1c1ccc(CO)cc1` gave a z-score [1] of 1.29, a z-score [2] of 0.711 and a z-score [3] of 0.77. The z-score [4] was -0.279, the z-score [5] was 0.473 and the z-score [6] was 2.44. For the same compound, the z-score [7] was -0.602 (inactive), the z-score [8] was -0.728 and the z-score [9] was 0.809. For the same compound, the z-score [10] was 1.39 (inactive), the z-score [11] was 0.299 and the z-score [12] was -0.103 (inactive). The z-score [13] was 0.61 (inactive), the composite z-score [14] was -0.197 (inactive) and the z-score [15] was -0.109 (inactive). The z-score [16] was -0.486 (inactive), the z-score [17] was 0.822 (inactive) and the z-score [18] was 0.387 (inactive). For the same compound, the z-score [19] was 1.5 and the composite z-score [20] was 0.371.

In the case of `N#Cc1ccc(C(O)C2C=CC3C(=O)NC(=O)C3N2Nc2ccc(Cl)cc2Cl)cc1` (stereo not given), the z-score [1] is reported as -0.918, the z-score [2] is reported as 0.325 and the z-score [3] is reported as -0.726. For the same compound, the z-score [4] was -0.399, the z-score [5] was -0.408 and the z-score [6] was -1.35. For the same compound, the z-score [7] was -1.05 (inactive), the z-score [8] was -0.356 and the z-score [9] was 0.153. The z-score [10] was -0.123 (inactive), the z-score [11] was -1.53 and the z-score [12] was -14.4 (active). The z-score [13] was -1.43 (inactive), the composite z-score [14] was -0.173 (inactive) and the z-score [15] was 1.26 (inactive). For the same compound, the z-score [16] was -0.633 (inactive), the z-score [17] was -0.48 (inactive) and the z-score [18] was -0.413 (inactive). The z-score [19] was -1.35 and the composite z-score [20] was 0.0856.

With `C[C@@H]1ON(c2ccccc2)[C@H](c2ccccc2)[C@H]1C(=O)O` the z-score [1] was -0.0985, the z-score [2] was 0.375 and the z-score [3] was -0.374. It also gave a z-score [4] of -0.655, a z-score [5] of 0.0402 and a z-score [6] of -0.246. For the same compound, the z-score [7] was -0.212 (inactive), the z-score [8] was -0.0601 and the z-score [9] was -0.599. For the same compound, the z-score [10] was -0.236 (inactive), the z-score [11] was 0.0656 and the z-score [12] was 0.0157 (inactive). The z-score [13] was -0.0211 (inactive), the composite z-score [14] was 0.341 (inactive) and the z-score [15] was 0.188 (inactive). The z-score [16] was 0.058 (inactive), the z-score [17] was -0.636 (inactive) and the z-score [18] was -1.02 (inactive). It also gave a z-score [19] of 0.481 and a composite z-score [20] of -0.0343.
